Screening data (PubChem BioAssay)
Most compounds without a hit are left out; they make up all but 2.1% or so of the library.
aDG glyco up: alpha-DG glycosylation activation | Pro5-aDG cells, alpha-DG glycosylation AlphaScreen (IIH6); 0% Pro5, 100% B10-LARGE cell signal | activation, % at 10 µM | actives 0.22% (n = 360,000) | AID 624168;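 active = activation of at least 8% versus controls, or a plate z-score of at least 8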;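 note: Pro5 are CHO cells carrying HIG-tagged alpha-DG that lacks glycosylation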
Gli-Sufu block: blocks Gli-Sufu signaling in a luciferase reporter. Sufu-KO-LIGHT fibroblasts, Gli luciferase reporter luminescence. inhibition, % at 5 µM. actives 0.74% (n = 340,000). AID 588413;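 active = inhibition above about 55%, limit read from the data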;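 note: 0% = DMSO-treated cells and 100% = wells with medium but no cells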
NR2F2 inh: NR2F2 (human) inhibition, primary screen | HEK293T NGFI-A luciferase reporter, luminescence | actives 0.7% (n = 370,000) | inhibition, % at 8.6 µM;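 active = inhibition above a per-plate cutoff, mean inhibition of test wells between control levels plus 3 SD, cut at about 38% in these data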;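 note: cells cotransfected with COUP-TFII expression vector driving the NGFI-A reporter; 0% = median of COUP-TF2 test wells and 100% = reporter-only cells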
Target sequence (P24468 whole entry, looked up): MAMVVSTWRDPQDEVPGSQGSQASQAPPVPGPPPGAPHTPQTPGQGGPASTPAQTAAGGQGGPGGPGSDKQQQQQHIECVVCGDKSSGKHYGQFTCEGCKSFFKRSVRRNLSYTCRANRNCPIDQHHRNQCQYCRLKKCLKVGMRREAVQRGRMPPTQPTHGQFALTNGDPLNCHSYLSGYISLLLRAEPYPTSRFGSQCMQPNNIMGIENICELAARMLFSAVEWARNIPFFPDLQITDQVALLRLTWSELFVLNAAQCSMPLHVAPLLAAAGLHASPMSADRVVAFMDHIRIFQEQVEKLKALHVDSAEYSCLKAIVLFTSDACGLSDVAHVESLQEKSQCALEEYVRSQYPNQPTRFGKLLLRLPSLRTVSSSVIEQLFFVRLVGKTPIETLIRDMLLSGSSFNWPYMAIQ
GalR3 antag: human GalR3 antagonism | O60755 | HEK293 GalR3-CNG cAMP membrane potential fluorescence; galR3 body fused to GalR1 C-terminus | inhibition, % at 3 µM | actives 0.44% (n = 360,000);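 active = inhibition above the screen-wide average plus 3 SD, cut at about 13% in these data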;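 note: forskolin and galanin both at EC90 stimulate the cells; cAMP rise reported by CNG channel membrane potential dye signal; 0% = forskolin plus galanin with DMSO and 100% = forskolin alone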
Env fusion inh: HIV envelope-mediated fusion inhibition; HeLa-JRFL Env/CEM21 cell fusion, luciferase; AID 651610; actives 1.1% (n = 360,000); inhibition, % at 12.3 µM;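 active = mean replicate inhibition score of at least 50 and every replicate individually at or above 50; inconclusive = only one of the two criteria met; inactive = mean below 50 and not all replicates reaching 50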;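 note: 0% = plate neutral controls and 100% = maraviroc near 300 nM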
Numbers without * were called inactive; ? = inconclusive; . = no result shown; [ ] = another dose, or the depositor's remark.

SMILES	aDG glyco up	Gli-Sufu block	NR2F2 inh	GalR3 antag	Env fusion inh
COc1cccc(S(=O)(=O)N(C)C[C@@H]2Oc3cc(C#CCC(C)C)ccc3S(=O)(=O)N([C@H](C)CO)C[C@@H]2C)c1	.	.	.	.	62*[16.7 µM]
CC(=O)Nc1ccc(NC(=O)c2csc([C@H]3C[C@H](O)[C@@H](CO)O3)n2)cc1	0	.	9	-6	-9
COc1ccc(C2C(C#N)=C(C)NC3=C2C(=O)c2ccccc23)cc1 (stereo not given)	0	8	2	-2	9
C[C@@H]1CCCCO[C@@H](CN(C)S(=O)(=O)c2cccs2)[C@@H](C)CN([C@H](C)CO)C(=O)c2cc(NC(=O)c3ccccc3)ccc2O1	.	.	.	.	10[16.7 µM]
O=C1C(Nc2ccc(O)cc2)=C/C(=N/S(=O)(=O)c2cccs2)c2ccccc21	-1	94*	78*	-9	95*
C/C(=N\NC(=O)c1nnn(-c2nonc2N)c1CN(C)c1ccccc1)c1ccccn1	1	78*	.	.	.
CCCCc1cc(=O)oc2cc(C)cc(OCC(=O)N3CCC(C(=O)O)CC3)c12	0	-14	10	-6	.
CCc1ccccc1Nc1nc(N)nc(CSCC(=O)Nc2ccc(C)c(C)c2)n1	0	1	2	-3	71*
CCOC(=O)/C=C1/SCC(=O)N1CC(=O)NC12CC3CC(CC(C3)C1)C2	0	12	-15	-5	57*
COC(=O)C1=C(C)N(Cc2ccc(Cl)cc2)C(=S)NC1c1ccc(Br)cc1 (stereo not given)	.	.	8	-9	56*
Nc1c(S(=O)(=O)c2cccs2)c2nc3ccccc3nc2n1CCc1ccccc1	.	.	-5	-4	81*
C/C=C/c1cnc2c(c1)C(=O)N([C@H](C)CO)C[C@@H](C)[C@@H](CN(C)C(=O)Nc1ccc(C(F)(F)F)cc1)O2	.	.	.	.	0[16.7 µM]
C[C@@H]1CCCCO[C@H](CN(C)Cc2ccccc2)[C@@H](C)CN([C@@H](C)CO)C(=O)c2cc(NC(=O)Nc3ccc(C(F)(F)F)cc3)ccc2O1	.	.	.	.	88*[16.7 µM]
CCCc1cn(CC[C@H]2CC[C@H](NC(=O)C3CCOCC3)[C@@H](CO)O2)nn1	.	.	.	.	-99[16.7 µM]
CC(C)(C)OC(=O)NCc1ccc(CNC(=O)c2nc[nH]c2C(=O)NCc2ccc(CNC(=O)OC(C)(C)C)cc2)cc1	1	36	47*	-1	15
COC1=C(N)C(=O)c2nc(-c3nc(C(=O)O)c(C)c(-c4ccc(OC)c(OC)c4O)c3N)ccc2C1=O	.	89*	.	.	.
O=C1[C@H]2[C@@H](c3ccc(F)cc3)N3C(=O)N(c4cccc(F)c4)C(=O)[C@@]3(Cc3ccccc3)[C@H]2C(=O)N1C1CCCCC1	0	-13	0	-6	95*
Cn1c(N2CCOCC2)c(/C=N/OC(=O)c2ccc(F)cc2)c2ccccc21	6	14	-3	-4	59*
CCOC(=O)c1ccc(N2CCCCC2)c(NS(=O)(=O)c2cccc(C(F)(F)F)c2)c1	0	26	2	-4	64*
O=C(C[C@H]1C=C[C@H](NC(=O)CCN2CCCCC2)[C@@H](CO)O1)Nc1ccc(-c2ccccc2)cc1	.	.	.	.	3[16.7 µM]
Cc1cccc(-c2nc(CS(=O)CC(=O)NCc3cccs3)c(C)o2)c1 (stereo not given)	0	-2	7	.	19
CCNS(=O)(=O)c1ccc(NC(=O)c2cccnc2)cc1	17*	-5	0	-6	-52
CCCOc1ccc(C(F)(F)F)cc1NC(=O)CCc1c(C)noc1C	0	6	4	-6	98*
COc1ccc(-c2cccc(-c3cc(=O)oc4cc(OC)c(OC)c(OC)c34)c2)cc1	0	0	5	-6	50*
Cc1ccc(S(=O)(=O)N(C)C[C@@H]2Oc3ccc(NS(=O)(=O)c4ccc(Cl)cc4)cc3CC(=O)N([C@H](C)CO)C[C@@H]2C)cc1	.	.	.	.	56*[16.7 µM]
SMILES	aDG glyco up	Gli-Sufu block	NR2F2 inh	GalR3 antag	Env fusion inh
O=[N+]([O-])c1ccc(C2CCCC/C2=N/OCc2ccccc2F)c([N+](=O)[O-])c1 (stereo not given)	0	12	13	-4	.
CCCN(C)C[C@@H]1Oc2cc(C#Cc3cccc(F)c3)ccc2S(=O)(=O)N([C@@H](C)CO)C[C@H]1C	.	.	.	.	12[16.7 µM]
CCC1=Nc2cc(C(=O)NCc3ccco3)ccc2Sc2ccccc21	0	-4	8	-13	-4
CCN(CC)C(=O)Cn1c(C)c(/C=C/c2cc[n+](C)cc2)c2ccccc21	0	19	24	-6	-6
O=C(Nc1nc2ccccc2[nH]1)c1cccc([N+](=O)[O-])c1	0	-15	-15	-6	-4
Cc1c(CCOC(=O)CC23CC4CC(CC(C4)C2)C3)sc[n+]1CC(=O)c1ccc(Br)cc1	0	3	24	-4	61*
CS(=O)(=O)c1nc(S(=O)(=O)c2ccc(Cl)cc2)c(NCCN2CCOCC2)s1	0	-3	-3	-5	-9
O=C1COc2ccc(C(=O)COC(=O)CCc3ccc(S(=O)(=O)N4CCOCC4)cc3)cc2N1	0	-10	2	2	.
COc1ccccc1-c1cccc(-c2nc(C(=O)N3CCOCC3)cc3c2[C@@H](CCO)N([S@](=O)C(C)(C)C)C3)c1	.	.	.	.	2[16.7 µM]
C[C@@H]1CN([C@@H](C)CO)S(=O)(=O)c2ccc(C3=CCCC3)cc2O[C@@H]1CN(C)S(=O)(=O)c1cn(C)cn1	.	.	.	.	4[16.7 µM]
COc1ccc(Cl)cc1CC1(C)C(=O)Nc2ccc(S(=O)(=O)NC3CCCCC3)cc21 (stereo not given)	0	.	7	-9	93*
COc1ccc(NC(=O)CNCCC2=CCCCC2)cc1	1	2	-3	-10	60*
C[C@H]1CCCCO[C@H](CN(C)C(=O)Nc2ccc(F)cc2)[C@@H](C)CN([C@@H](C)CO)C(=O)c2cc(NC(=O)C3CCCCC3)ccc2O1	.	.	.	.	-1[16.7 µM]
O=C(CSc1nc(-c2ccccc2)c(-c2ccccc2)[nH]1)NCc1ccco1	0	-1	-1	-8	70*
Cc1ccc(S(=O)(=O)NCC[C@H]2CC[C@H](NC(=O)c3cccc(F)c3)[C@@H](CO)O2)cc1	.	.	.	.	11[16.7 µM]
Cc1ccc(-c2csc(NC(=O)COc3ccc(N(C)S(=O)(=O)c4ccc(C)cc4)cc3)n2)cc1	0	7	8	-3	40
COc1ccc(N2CCN(C(=O)CSc3nnc(-c4cc5ccccc5cc4O)n3C)CC2)cc1	0	12	29	-5	77*
CCN1C(=O)[C@@H]2[C@@H](c3ccc(-c4ccc(F)cc4)c(OC)c3)N3CCCC[C@@]3(C(=O)OC)[C@@H]2C1=O	0	2	17	-5	42
Oc1ccccc1-c1nc(NCCN2CCOCC2)c2ccccc2n1	0	5	12	-3	7
